# An excerpt weighted towards active compounds, which were near 19% of everything screened.
# TDP1 cell CPT: growth inhibition of DT40 Tdp1-/-;hTDP1 cells with camptothecin (screen for TDP1 inhibitors) | chicken DT40 Tdp1-/-;hTDP1 cells + 20 nM CPT, ATP luminescence, 48 h | Potency, µM (doses to about 46.2 µM), hits mostly inhibitors | AID 686979 | 420,000 tested, 12% active; note: nearly all actives have a fitted effect of over 55% in size
#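 Cell growth measured by CellTiter-Glo luminescence after a minimum 48 h, 37 C compound exposure with 20 nM CPT in Tdp1-knockout DT40 cells stably expressing hTDP1, seeded 400/well; qHTS titration format.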
# HepG2 viability: kills HepG2 cells in TGF-b inhibitor counter-screen; HepG2 CAGA-GFP viability, ATP luminescence, 18 h; Potency, µM (series often up to 46.1 µM), usual class: cytotoxic; 410,000 tested, 0.76% active; AID 588856
#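 HepG2 CAGA-GFP cells (1000/well, DMEM with 1% FBS) received compound, then TGF-beta at 500 pg/mL final, and were incubated 18 hours at 37 degrees C. Viability was read by CellTiter-Glo luminescence. Media-only wells were set as complete cell-killing and DMSO as no toxicity.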
# TDP1 cell noCPT: qHTS for Inhibitors of human tyrosyl-DNA phosphodiesterase 1 (TDP1): qHTS in cells in absence of CPT; DT40 Tdp1-/- hTDP1 cells, no CPT, ATP luminescence, 48 h; Potency, µM (titrated, usually from 46.2 µM), usual class: inhibitors; 420,000 tested, 15% active; AID 686978, 2013; note: nearly all actives have a fitted effect of over 55% in size
#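 Cells were dispensed at 400 per well, compounds added by pin tool, plates incubated ≥48 hr at 37 °C, then CellTiter-Glo added for 30 min at room temperature before luminescence reading. Line: DT40 Tdp1-/- complemented with hTDP1; camptothecin omitted.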
# IL1B secr inh: blocks inflammasome-driven IL-1 beta release | THP-1 LPS/ATP IL-1B secretion, AlphaLISA, 16 h; hits give low values | 360,000 tested, 4.7% active | AID 743279 | activity change, % at 57.5 µM; in the data active = activity change below about -50%; inconclusive = mostly about -30% to -49%
#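 THP-1 cells pretreated 1 hr with compounds (up to 57.5 uM final), then stimulated with LPS (250 ng/mL final) plus ATP (1.25 mM final); secreted IL-1B measured by AlphaLISA after 16 hr, decreased signal indicating inhibition.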
# TGFb inhibitor: TGF-b pathway inhibition. HepG2 CAGA-GFP TGF-b/SMAD3 reporter, GFP fluorescence, 18 h; TGF-beta stimulated, 500 pg/mL final. Potency, µM (titrated, usually from 46.1 µM), usual class: inhibitors. 410,000 tested, 1.2% active; note: nearly all actives have a fitted effect of over 65% in size
#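 Smad-responsive CAGA-GFP expression was quantified in HEPG2 cells exposed to compounds and 500 pg/mL final TGF-beta for 18 h at 37 degrees C; unstimulated wells defined full inhibition.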
# TDP1 inh: inhibitors of human tyrosyl-DNA phosphodiesterase TDP1; recombinant TDP1, AlphaScreen DNA substrate cleavage; Potency, µM (series often up to 130 µM), actives largely listed as inhibitors; 350,000 tested, 0.28% active; note: nearly all actives have a fitted effect of over 40% in size
# Target sequence (Q9NUW8 whole entry, looked up): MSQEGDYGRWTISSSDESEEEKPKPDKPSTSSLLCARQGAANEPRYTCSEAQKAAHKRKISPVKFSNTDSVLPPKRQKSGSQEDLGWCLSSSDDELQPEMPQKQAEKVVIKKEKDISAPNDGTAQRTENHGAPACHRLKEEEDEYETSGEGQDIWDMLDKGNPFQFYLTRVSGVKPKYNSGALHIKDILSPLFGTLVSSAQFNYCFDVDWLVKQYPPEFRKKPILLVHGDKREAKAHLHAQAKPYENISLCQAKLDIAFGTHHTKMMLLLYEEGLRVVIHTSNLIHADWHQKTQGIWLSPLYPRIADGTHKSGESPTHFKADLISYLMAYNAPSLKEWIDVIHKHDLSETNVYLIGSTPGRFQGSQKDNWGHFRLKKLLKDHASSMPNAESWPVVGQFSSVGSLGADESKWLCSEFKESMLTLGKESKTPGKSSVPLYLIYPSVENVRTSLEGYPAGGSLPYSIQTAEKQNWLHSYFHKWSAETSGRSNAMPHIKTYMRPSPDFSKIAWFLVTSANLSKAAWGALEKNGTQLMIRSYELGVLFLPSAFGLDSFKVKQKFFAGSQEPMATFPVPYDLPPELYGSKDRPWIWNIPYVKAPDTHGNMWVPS
#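 Tdp1 1 nM final; 15 min RT w/ cpd; substrate 15 nM, 5 min; beads 10 ug/ml, 10 min; AlphaScreen read. Neg ctrl: no enzyme.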
# Numbers stand for hits; – = inactive; ? = inconclusive; · = no result shown; [ ] = remark or other dose. Unless noted, calls come from the whole dose curve; as a rule, active = well fitted curve in the direction sought with a large enough effect; inconclusive = small, poorly fitted or top-dose-only effect, or another doubt; inactive = no such curve, though single readings can be large; an effect the other way counts as inactive or inconclusive.
SMILES,TDP1 cell CPT,HepG2 viability,TDP1 cell noCPT,IL1B secr inh,TGFb inhibitor,TDP1 inh
CC(C)(C)OC(=O)C[C@@H]1C/C=C\C[C@@H](CC(=O)N[C@@H](CO)Cc2ccccc2)C(=O)NC[C@@H](c2ccccc2)OC1=O,23µM,–,?,–,–,–
CCOC(=O)N1CCN(C(=O)c2cc(-c3ccc(F)cc3)[nH]c2C)CC1,?,–,21µM,–,–,–
CCCNC(=O)C1(C)CCN1C(=O)c1cc(C)n(C)n1 (centres undefined),–,–,–,–,–,·
CCc1ccc(OCC(=O)Nc2ncn[nH]2)c(Br)c1,–,–,–,·,–,–
COc1ccc(NC(=O)CN2C(=O)COc3ccc(S(=O)(=O)N4CCCCC4)cc32)cc1Cl,?,–,15µM,·,?,–
COc1ccc(NC(=O)C2Cc3c(-c4cccc(C(N)=O)c4)ccnc3O2)cc1OC (centres undefined),12µM,–,7.3µM,–,–,·
O=Cc1ccc(-c2cccc([N+](=O)[O-])c2)o1,–,–,?,–,–,–
Cc1cc(C)n(-c2cc(N3CCN(S(=O)(=O)c4ccc(Br)cc4)CC3)ccc2[N+](=O)[O-])n1,12µM,–,12µM,–,–,–
CCCOc1cccc(-c2nn(-c3ccccc3)cc2/C=C(\C#N)C(=O)NCCCn2ccnc2)c1,?,–,?,-58,–,–
O=C(OCc1ccccc1F)c1ccc(-c2nnn(Cc3ccccc3)n2)cc1,?,–,–,·,–,–
COc1ccc(C)cc1Nc1nc2c(S(=O)(=O)c3cc(C)ccc3C)nnn2c2ccsc12,–,–,–,·,–,–
COc1ccc(/C=N/n2c(-c3ccco3)nc3ccccc3c2=O)cc1,?,–,?,–,–,–
CC(C)(C)OC(=O)N1CCC(C(=O)Nc2ccc(C(=O)NCCc3ccccc3)cc2)CC1,?,–,10µM,–,–,·
COc1ccc(C(=O)n2c(N)nc3ccccc32)cc1OC,?,–,?,–,–,·
O=C(OCCO)c1ccccc1O,–,·,–,·,·,–
CC(C)Cn1c(=O)c(C(=O)NCc2ccc3c(c2)OCO3)c(O)c2ccccc21,23µM,–,?,–,–,·
COc1ccccc1-c1noc(CSc2nnc(Cc3ccccc3)n2-c2ccc(C)c(C)c2)n1,16.4µM,–,23.1µM,·,?,–
Cc1cccc2c(/C=C/c3ccc(N(C)C)cc3)ccnc12,?,–,?,·,–,·
COCCn1c(SCC(=O)Nc2cccc(C(=O)OC)c2)nc2ccccc2c1=O,20.6µM,–,?,–,–,–
CCCCNC(=O)c1sc2ncnc(NCC3CCCO3)c2c1C (centres undefined),–[9.04 µM],·,–,·,·,·
CSc1ccc(CCNC(=O)NCc2noc3ccccc23)cc1,?,–,?,·,–,–
COc1ccc(CCNC(=O)Cn2c(=O)cnc3ccccc32)cc1,?,–,23µM,–,–,–
CCOc1ccc(S(=O)(=O)Nc2ccc(C(=O)N3CCCC3)cc2)cc1C(N)=O,–,–,–,–,–,–
Cc1nc2ccccc2c2oc(C(=O)N3CCN(C4CCCCC4)CC3)cc12,21µM,–,12µM,–,–,–
Cc1cc(C(=O)N2CCN(c3cccc(Cl)c3)CC2)c(C)o1,18µM,–,16µM,–,–,–
SMILES,TDP1 cell CPT,HepG2 viability,TDP1 cell noCPT,IL1B secr inh,TGFb inhibitor,TDP1 inh
COc1ccccc1CNC(=O)CCc1c(C)c2cc3c(C)coc3cc2oc1=O,?,–,?,·,–,–
CSc1cccc(NC(=S)N2CCC(c3ccccc3)C2)c1 (centres undefined),–,–,16.4µM,?,–,·
COc1cccc(N2C(=O)C(CC(=O)Nc3ccccc3)N(CCc3sccc3C)C2=O)c1 (centres undefined),18.4µM,–,?,·,?,–
C=CCn1c(=O)/c(=C\c2ccsc2)s/c1=C(/C#N)C(=O)NCCN1CCOCC1,?,–,?,?,–,–
O=c1[nH]/c(=C/c2ccc3c(c2)OCO3)c(=O)[nH]/c1=C/c1ccc2c(c1)OCO2,–,–,–,·,–,·
CC(=O)Nc1ccc2c(c1)c1ccccc1n2C(C)=O,?,–,?,–,–,–
CCn1c(SCC(=O)N2CCC(C)CC2)nc2c1c(=O)n(C)c(=O)n2C,–,–,–,–,–,–[0.0935 µM]
COC(=O)c1c(NC(=O)COc2cccc(C(F)(F)F)c2)sc2c1CCCC2,–,–,?,·,–,–[2.28 µM]
CCN(C(=O)c1ccc2c(=O)n3c(nc2c1)CCCCC3)c1cc(OC)ccc1OC,–,–,–,–,–,–
COc1cc(Cl)c(C)cc1NC(=O)c1nn(C)c2c1CSc1ccccc1-2,–,–,–,·,–,–
COC(=O)/C(=C\c1cc(OC)c(OC)c(OC)c1)c1nc2ccccc2[nH]1,?,–,16µM,-99,–,–
CSc1ccc(Cn2c(C)c(C(=O)NCc3cccc(C(F)(F)F)c3)sc2=O)cc1,?,–,?,–,–,·
Cc1ccc(CN2C(=O)CCC2C(=O)NCCc2ccccc2)cc1 (centres undefined),–,–,–,–,–,·
CCCCn1c(O)c(/C=C2\C=NN=C2c2ccccc2)sc1=S,?,–,?,-85,–,–
Cc1ccc(C(=O)N/C(=C\c2cn(S(=O)(=O)N(C)C)c3ccccc23)C(=O)NCCCN2CCOCC2)cc1,?,–,?,–,–,–
Cc1[nH]c2ccccc2c1SCCN,?,–,?,–,–,·
CC(=O)N1N=C(c2ccco2)CC1c1cccs1 (centres undefined),?,–,–,–,–,–
CC(Oc1ccccc1F)C(=O)NNC(=O)CC(C)c1ccccc1 (centres undefined),–,0.891µM,–,–,–,·
Cn1cnnc1SCc1ccc(C(=O)N=Nc2c(O)n(C)c3ccccc23)cc1,?,–,?,-54.6,–,–
O=C1c2cccc3c(N4CCCCC4)ccc(c23)C(=O)N1c1ccccc1O,13µM,–,21µM,–,–,–
